# Most compounds without a hit are left out; they make up all but 19% or so of the library.
# HT1080NT lethal: kills 2HG-producing HT-1080-NT fibrosarcoma cells; HT-1080-NT fibrosarcoma viability, CellTiter-Glo ATP luminescence, 48 h; Potency, µM (series often up to 46.1 µM), for inactives: at the highest dose activity, negative = less viability, hits mostly cytotoxic; 360,000 tested, 1.6% active;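 also: NT is the 2HG producing partner of a matched IDH1 knockdown line; potency is read from the fitted curve at half-maximal effect; 0% = DMSO-treated cells and -100% = media-only wells without cells; nearly all actives have a fitted effect of over 55% in size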
#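 Toxicity toward the 2HG-producing NT line was scored as %Activity, normalised to DMSO and no-cell wells, from CellTiter-Glo luminescence after 48 hours' treatment.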
# DT40 TDP1 no CPT: qHTS for Inhibitors of human tyrosyl-DNA phosphodiesterase 1 (TDP1): qHTS in cells in absence of CPT; DT40 Tdp1-/- hTDP1 cells, no CPT, ATP luminescence, 48 h; Potency, µM (highest dose often 46.2 µM), for the others: top-dose activity change, negative = growth inhibition, hits mostly inhibitors; 420,000 tested, 15% active; AID 686978, 2013; also: potency is read from the fitted curve at half-maximal effect; nearly all actives have a fitted effect of over 55% in size
#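 Chicken DT40 Tdp1-/- cells stably complemented with human TDP1 were seeded at 400 cells/well with DMSO in place of 20 nM camptothecin. After compound pinning, cells grew at least 48 hr at 37 °C; viability read by CellTiter-Glo luminescence.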
# IL1B secr inh: inhibitors of inflammasome signaling (IL-1 beta secretion); 360,000 tested, 4.7% active; THP-1 LPS/ATP IL-1B secretion, AlphaLISA, 16 h; active compounds read low; activity change, % at 57.5 µM; AID 743279; in the data active = activity change below about -50%; inconclusive = mostly about -30% to -49%
#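 THP-1 cells pretreated 1 hr with compounds (up to 57.5 uM final), then stimulated with LPS (250 ng/mL final) plus ATP (1.25 mM final); secreted IL-1B measured by AlphaLISA after 16 hr, decreased signal indicating inhibition.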
# HT1080 IDH1KD tx: HT-1080 IDH1 knockdown cell toxicity (counter line). HT-1080 IDH1 knockdown viability, ATP luminescence, 48 h. Potency, µM (top dose mostly 46.1 µM), for the others: at the highest dose activity, negative = toxicity, usual class: cytotoxic. 360,000 tested, 2% active. AID 686971;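 also: potency is read from the fitted curve at half-maximal effect; 0% = DMSO wells and -100% = cell-free medium wells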
#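 Using the IDH1-knockdown HT-1080 line run in the same batch and compound series as the NT line, viability after 48 h at 37 °C was determined by CellTiter-Glo luminescence and expressed as % activity.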
# TDP1 cell CPT: DT40-hTDP1 cell growth loss with CPT; chicken DT40 Tdp1-/-;hTDP1 cells + 20 nM CPT, ATP luminescence, 48 h; Potency, µM (top dose mostly 46.2 µM), inactives show top-dose activity change, negative = growth inhibition, hits mostly inhibitors; 420,000 tested, 12% active; also: potency is read from the fitted curve at half-maximal effect; nearly all actives have a fitted effect of over 55% in size
#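 Chicken DT40 Tdp1-/- cells complemented with human TDP1, 400 cells/well, exposed to compounds plus 20 nM camptothecin for at least 48 h at 37 C; viability read as ATP content by CellTiter-Glo luminescence.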
# Numbers without * were called inactive; ? = inconclusive; · = no result shown; [ ] = another dose, or the depositor's remark. Unless noted, calls follow the shape of the dose curve; as a rule, active = well fitted curve in the direction sought with a large enough effect; inconclusive = small, poorly fitted or top-dose-only effect, or another doubt; inactive = no such curve, though single readings can be large; an effect the other way counts as inactive or inconclusive. Unless noted, % is scaled to controls: 0 for no effect and ±100 for the full control effect.
SMILES,HT1080NT lethal,DT40 TDP1 no CPT,IL1B secr inh,HT1080 IDH1KD tx,TDP1 cell CPT
Cc1c(N=C2N=C(NC(=O)c3ccc(F)cc3)c3ccccc32)c(=O)n(-c2ccccc2)n1C,?,23µM*,-8,25%,16µM*
Cc1ccc(C)c(NC(=O)c2cnn(-c3cccc(F)c3)c2C2CCN(C(=O)OC(C)(C)C)CC2)c1,·,23µM*,·,·,?
COC(=O)COc1ccc(-c2ccccc2)cc1C=O,-7%,23µM*,2,-14%,?
O=C(CN1C(=O)C2C3C=CC(C3)C2C1=O)NCCc1ccccc1 (centres undefined),8%,23µM*,0,20%,12µM*
COc1ccc(CN(Cc2ccco2)c2cnc(S(C)(=O)=O)nc2C(=O)Nc2ccc(C)c(Cl)c2)cc1,·,-22%,·,·,?
CCC(C)Sc1ccc(-c2nc3ccc(C)cn3c2NCc2ccccc2)cc1OC (centres undefined),?,16µM*,-100*,?,21µM*
Cc1ccccc1Nc1nc(NCc2ccco2)c2ccccc2n1,?,3.7µM*,-102*,15µM*,5.8µM*
Cc1ccccc1NC(=O)COC(=O)c1c[nH]c(=O)[nH]c1=O,22%,-4%,-20,16%,-2%
Cc1nn(C(C)C(=O)N2CCN(c3ccc(Cl)cc3)CC2)c(=O)c2cc3occc3n12 (centres undefined),·,16µM*,·,·,?
C[C@H](CO)N1C[C@H](C)[C@@H](CN(C)S(=O)(=O)c2ccccc2)Oc2c(NC(=O)NC3CCCCC3)cccc2C1=O,-18%,?,-51*,-10%,18µM*
OCc1nc2nc(Cl)c(Cl)nc2[nH]1,8%,-1%,-1,11%,-1%
CC(=O)c1cccc(NC(=O)CSc2n[nH]c(=O)n2C2CC2)c1,-7%,?,-16,2%,-5%
Cc1ccc(Cl)cc1NC(=O)Cn1nc2c(cc1=O)CC(C)CC2 (centres undefined),·,-33%,·,·,-17%
COc1ccc(S(=O)(=O)NCCc2csc3nc(-c4cccc(C)c4)nn23)cc1F,·,21µM*,·,·,?
CN(C)c1ccc(-c2cncnc2NCCN2CCOCC2)cc1,·,1.2µM*,·,·,0.92µM*
CC(=O)NC(c1cccc(F)c1)c1nc(-c2cc3ccccc3o2)cs1 (centres undefined),?,21µM*,36,?,?
COC(=O)CNC(=O)C(=O)OC,·,-2%[4.12 µM],·,·,5%[4.12 µM]
COc1cccc(-c2nc(CCl)cs2)c1OC,2%,6.5µM*,1,6%,2.3µM*
CC(=O)c1cccc(NC(=O)c2cc3nc(C)cc(C)n3n2)c1,17%,?,0,15%,-12%
CCc1nc(SCC(=O)N2CCN(C(=O)c3ccco3)CC2)c2c3c(sc2n1)CCCC3,-12%,13µM*,22,?,?
O=C(NCc1nnc(SCc2ccc(F)cc2)n1-c1ccc(F)cc1)C12CC3CC(CC(C3)C1)C2,?,29µM*,?,?,15µM*
CN(CC(=O)Nc1cccc(S(=O)(=O)N(C)c2ccccc2)c1)Cc1cccs1,-3%,?,0,-16%,?
CCN(CC)CCN(C(=O)c1ccc2c(c1)CCCC2)c1nc2ccc(C)cc2s1,-15%,23µM*,-16,-21%,?
CC(=O)Nc1ccc(S(=O)(=O)N2CCCC2)cc1,0%,-21%,-5,8%,?
CC(=O)c1cccc(NC(=O)c2cc(-c3ccco3)on2)c1,8%,-28%,3,5%,-4%
SMILES,HT1080NT lethal,DT40 TDP1 no CPT,IL1B secr inh,HT1080 IDH1KD tx,TDP1 cell CPT
Cc1cccc(NC(=O)N(C)Cc2cccs2)c1,3%,-18%,-2,-6%,1%
Cc1nc(NC(=O)c2c(-c3ccccc3Cl)noc2C)sc1C,0%,?,62,-16%,16µM*
Cc1ccc(Oc2c(C(N)=O)cc([N+](=O)[O-])cc2[N+](=O)[O-])cc1,?,5.2µM*,-85*,?,5.8µM*
Cc1nc(N2CCCC2)c2c(C(=O)N3CCN(c4ccccc4)CC3)c(C)oc2n1,·,-10%,·,·,-7%
COc1ccc(C(=O)C[n+]2ccccc2C)cc1,-6%,21µM*,7,-1%,16µM*
Cc1ccccc1OCCCCCNCCO,-12%,-29%,1,4%,-8%
CCCN1C=CC(=C2C(=O)c3ccccc3C2=O)C=C1,5.6µM*,5.2µM*,?,11µM*,8.2µM*
CC1(C)COC(Cn2c3ccccc3c3ccccc32)O1 (centres undefined),-14%,?,48,23µM*,?
C[C@@H]1ON(C)[C@H]2C[C@H]3c4[nH]c5ccccc5c4CCN3C[C@@H]12,0%,-10%,24,4%,9%
CC(OC(=O)C1=Cc2ccccc2OC1)C(=O)NCC1CCCO1 (centres undefined),-9%,-15%,2,-19%,?
COc1ccccc1NC(=O)C1=C(C)Nc2nc(SCc3ccccc3)nn2C1c1cccs1 (centres undefined),·,15µM*,·,·,-101%
COc1ccccc1N1CCN(S(=O)(=O)c2cc(-c3cc(C)no3)ccc2C(C)C)CC1,-8%,?,-5,0%,?
Cc1ccc(Cn2c(C(CO)Nc3nc(-c4ccc(Cl)c([N+](=O)[O-])c4)cs3)nc3ccccc32)cc1 (centres undefined),?,?,?,-26%,?
Cc1ccccc1CN1CCN(C(=O)c2cccc3ccccc23)CC1,7%,?,?,9%,?
COc1ccccc1N1CCN(C(=O)CN(CCc2ccccc2)S(C)(=O)=O)CC1,4%,10µM*,1,13%,?
Cc1cccn2c(=O)c3cc(C(=O)NCc4ccco4)c(=N)n(CCOCCO)c3nc12,0%,?,-57*,-5%,-32%
CCOC(=O)c1ccc(NC(=O)C2CCN(C(=O)c3ccc(OC)c(OC)c3)CC2)cc1,-4%,21µM*,-14,-14%,?
CC1Cc2ccccc2N1C(=O)CSc1nnc(N)s1 (centres undefined),27%,2%,3,24%,-3%
Cn1c(-c2ccccc2)c(C(=O)CCl)c2ccccc21,15µM*,3.3µM*,-118*,10µM*,2.6µM*
COc1ccc(-c2nnc(NC(=O)c3ccc(S(=O)(=O)N4CCCc5ccccc54)cc3)o2)cc1,11µM*,5.6µM*,15,11µM*,3.2µM*
CC1CC(C)CN(C(=O)COC(=O)c2nn(C)c(=O)c3ccccc23)C1 (centres undefined),-4%,-10%,11,8%,-2%

# Assay outcomes as filed in PubChem BioAssay.
